Only some compounds are listed: those with a hit (about 4.8% of all), similar ones and a draw of the others.
D3 antag: qHTS of D3 Dopamine Receptor Antagonist: qHTS; max response, negative = inhibition, %; D(3) dopamine receptor (Homo sapiens), P35462; 360,000 tested, 2.5% active; D3R cells, DiscoveRx beta-arrestin luminescence, antagonist mode; active compounds read low; in the data active = max response below about -50%; inconclusive = no clear call, values can overlap the other calls
Target sequence (P35462 whole entry, looked up): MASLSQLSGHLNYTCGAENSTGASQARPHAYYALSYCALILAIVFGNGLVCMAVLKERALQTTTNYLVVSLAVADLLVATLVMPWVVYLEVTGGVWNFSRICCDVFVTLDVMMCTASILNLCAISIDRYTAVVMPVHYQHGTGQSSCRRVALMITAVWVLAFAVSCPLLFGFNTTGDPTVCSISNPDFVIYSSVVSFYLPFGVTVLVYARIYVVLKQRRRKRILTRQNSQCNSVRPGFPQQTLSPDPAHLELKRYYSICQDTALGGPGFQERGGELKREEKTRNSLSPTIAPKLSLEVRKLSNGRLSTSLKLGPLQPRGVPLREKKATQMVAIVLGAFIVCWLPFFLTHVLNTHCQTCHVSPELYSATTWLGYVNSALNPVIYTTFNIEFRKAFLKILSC
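Cells plated overnight at 1500 cells/well, then exposed to library compounds with dopamine controls for 90 minutes at 37 degrees C. DiscoveRx reagent added for 30–60 minutes at room temperature; luminescence read, quantitative HTS format.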
DRD3 agonist: qHTS of D3 Dopamine Receptor Agonist: qHTS. 410,000 tested, 0.58% active. AID 652048, 2013. max activation, %. D(3) dopamine receptor (Homo sapiens), P35462. D3R DiscoveRx beta-arrestin cells, luminescence, 90 min; in the data active = max activation above about 30%
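Agonist-mode cell screen: cells plated at 1500/well and incubated overnight at 37 °C, then exposed to library compounds for 90 min at 37 °C. Detection reagent was added for 30–60 min at room temperature, and luminescence was read.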
S2 tox: Viability Counterscreen for Primary qHTS for Inhibitors of ATXN expression; 400,000 tested, 0.49% active; Potency, µM (doses to about 56.7 µM), usual class: cytotoxic; S2 cells (HEK-293 line with an ATXN2-luciferase reporter) viability, CellTiter-Fluor protease fluorescence, 24 h; also: nearly all actives have a fitted effect of over 40% in size
TGFb SMAD3 inh: qHTS for Inhibitors of TGF-b. AID 588855, 2011. 410,000 tested, 1.2% active. HepG2 CAGA-GFP TGF-b/SMAD3 reporter, GFP fluorescence, 18 h; TGF-beta stimulated, 500 pg/mL final. Potency, µM (top dose mostly 46.1 µM), most hits filed as inhibitors; also: nearly all actives have a fitted effect of over 65% in size
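Read-out: total well GFP (ex488/em500-530) summed from mean per-cell fluorescence. Cells: HEPG2 CAGA-GFP, 1% FBS DMEM, 18 h at 37 degrees C with 500 pg/mL final TGF-beta. Unstimulated wells served as the full-inhibition control; stimulated DMSO wells = 0%.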
ATXN2 expr inh: Primary qHTS for Inhibitors of ATXN expression | HEK-293 ATXN2-luciferase reporter, luminescence, 24 h | Potency, µM (series often up to 57 µM), hits mostly inhibitors | 360,000 tested, 0.72% active; also: nearly all actives have a fitted effect of over 55% in size
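ATXN2-luciferase reporter cells (luciferase flanked by upstream and downstream ATXN2 gene portions) were treated 24 h at 37 °C with compounds at up to 57 uM. SteadyGlo luminescence gave expression; GF-AFC fluorescence gave viability.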
HepG2 viability: qHTS for Inhibitors of TGF-b: Cytotox Counterscreen | AID 588856, 2011 | HepG2 CAGA-GFP viability, ATP luminescence, 18 h | Potency, µM (highest dose often 46.1 µM), most hits filed as cytotoxic | 410,000 tested, 0.76% active
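CellTiter-Glo luminescence gave cytotoxicity after 18 hours at 37 degrees C. The cells were HepG2 CAGA-GFP in 1% FBS DMEM, stimulated with 500 pg/mL TGF-beta after compound addition. %Activity was normalised to no-cell wells (complete cell-killing) and DMSO (no toxicity), and curves were fitted and classified.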
Of the large screens only hits and unclear results are named; the others gave an inactive call; ! = not active in a repeat. Unless noted, calls follow the shape of the dose curve; as a rule, active = well fitted curve in the direction sought with a large enough effect; inconclusive = small, poorly fitted or top-dose-only effect, or another doubt; inactive = no such curve, though single readings can be large; an effect the other way counts as inactive or inconclusive.

COc1ccc(NC(=O)CCCNC(=O)Cn2cnc3sc(C)c(C)c3c2=O)cc1Cl	S2 tox inconclusive
CC1(C)N=C(c2cccc(F)c2)C(=O)N1	DRD3 agonist 43.4
Nc1ccccc1N=Nc1ccccc1N	D3 antag inconclusive, S2 tox inconclusive, TGFb SMAD3 inh inconclusive
NCCNCCNCCN	DRD3 agonist 36!
CCOc1ccc(-c2nc(CSCC(=O)NC3CC3)c(C)o2)cc1	none (no result: ATXN2 expr inh)
OCCNc1c2ccccc2nc2c(F)c(F)c(F)c(F)c12	ATXN2 expr inh 7.5µM (no result: S2 tox)
C[C@@H]1CN([C@H](C)CO)C(=O)Cc2cc(NC(=O)Nc3ccccc3)ccc2O[C@@H]1CN(C)Cc1ccc2c(c1)OCO2	S2 tox inconclusive, TGFb SMAD3 inh 16µM, ATXN2 expr inh inconclusive, HepG2 viability 18µM
COc1ccc(OC)c(C2C(C(=O)Nc3nc4ccccc4s3)=C(C)NC3=C2C(=O)CCC3)c1 (stereo not given)	DRD3 agonist 30, TGFb SMAD3 inh inconclusive
COc1ccc(-c2cn3nc4c(nc3n2)CCCC4)cc1	D3 antag inconclusive, ATXN2 expr inh 16µM (no result: S2 tox)
CC(C)C[C@H]1CNC(=O)C(=O)N1C[C@H]1CCCN1C[C@H](CC(C)C)N1C[C@H](Cc2ccccc2)N(CC2CCCCC2)C(=O)C1=O	none (no result: TGFb SMAD3 inh, HepG2 viability)
O=c1c2c3c(sc2n(CCN2CCCCC2)c(=O)n1Cc1ccco1)CCCCC3	D3 antag -93, S2 tox inconclusive, ATXN2 expr inh inconclusive
NC(=S)NN=Cc1nccc2ccccc12	S2 tox inconclusive, ATXN2 expr inh inconclusive
COc1cc(OC)c2c(c1C(CCN1CCN(c3ccccc3)CC1)c1ccc(N(C)C)cc1)OC(=O)CC2c1ccc(N(C)C)cc1 (stereo not given)	none (no result: D3 antag, DRD3 agonist, S2 tox, ATXN2 expr inh)
O=C(CN1Cc2ccccc2OC(c2ccsc2)C1)NCc1ccc2c(c1)OCO2 (stereo not given)	none (no result: D3 antag, DRD3 agonist, TGFb SMAD3 inh, ATXN2 expr inh, HepG2 viability)
O=C(c1cnc2sccn2c1=O)N1CCN(c2ccccc2Cl)CC1	none
COc1ccc(Nc2nc(=O)c3cc([N+](=O)[O-])ccc3s2)cc1	HepG2 viability 4µM
Cc1cccc(N2CCN(C(=O)CS(=O)(=O)Cc3nc(-c4ccccc4C)oc3C)CC2C)c1 (stereo not given)	TGFb SMAD3 inh 11µM, ATXN2 expr inh inconclusive (no result: D3 antag)
Cc1ccccc1OCC(=O)Nc1cccc(C(=O)O)c1	ATXN2 expr inh 0.17µM
COc1ccc(C(=O)NC(NC(=S)Nc2ccc(S(N)(=O)=O)cc2)C(Cl)(Cl)Cl)cc1 (stereo not given)	D3 antag -75
NC(Cc1ccc(F)cc1)c1csc(Nc2cc(Oc3ccccc3)ncn2)n1 (stereo not given)	S2 tox 28.2µM, TGFb SMAD3 inh inconclusive, ATXN2 expr inh inconclusive, HepG2 viability 12.6µM
COc1cccc(CC(=O)NCC2Cc3cc(Cl)cc(-c4ncccn4)c3O2)c1 (stereo not given)	none (no result: D3 antag, DRD3 agonist, TGFb SMAD3 inh, ATXN2 expr inh, HepG2 viability)
Cc1ccccc1OCC(=O)OCc1cc(=O)n2nc(C3CCCCC3)sc2n1	none (no result: D3 antag)
CCc1ccc(NC(=O)CC2C(=O)N(c3cccc(C)c3)C(=O)N2CCC(C)C)cc1 (stereo not given)	TGFb SMAD3 inh inconclusive (no result: D3 antag, S2 tox, ATXN2 expr inh)
C=C(C)COc1ccc(-c2[nH]ncc2-c2ccc(Br)cc2)c(O)c1	S2 tox inconclusive, TGFb SMAD3 inh 20µM, ATXN2 expr inh inconclusive
CCOc1ccc(Nc2nc(Cc3nnc(SCC(=O)N(CC)CC)n3C)cs2)cc1	TGFb SMAD3 inh inconclusive, HepG2 viability 20µM
CCCCN(C(=O)c1cc(S(=O)(=O)N2CCOCC2)ccc1F)c1c(N)n(CCCC)c(=O)[nH]c1=O	none
OC(C#CCN1CCCCCC1)(c1ccccc1)c1cccnc1 (stereo not given)	D3 antag -64.0
CSc1nnc(NC(=O)c2nc(S(=O)(=O)Cc3ccccc3)ncc2Cl)s1	D3 antag inconclusive, TGFb SMAD3 inh inconclusive, ATXN2 expr inh inconclusive (no result: S2 tox)
O=C(c1cc(Br)c(Br)s1)N1CCN(C/C=C/c2ccccc2)CC1	D3 antag -78
CN1C(=O)/C(=C/c2cc(N=Nc3ccccc3)ccc2O)SC1=S	D3 antag -135, S2 tox 28µM, TGFb SMAD3 inh inconclusive, ATXN2 expr inh inconclusive
C[C@@H](C(=O)NCCc1ccccc1F)N1C(=O)N2CCc3c([nH]c4ccccc34)[C@@]2(C)C1=O	S2 tox inconclusive, TGFb SMAD3 inh inconclusive
CCN(CC)c1ccc(/C=N/Nc2nc3ccccc3[nH]2)c(O)c1	D3 antag inconclusive, S2 tox 5µM, TGFb SMAD3 inh 16µM, ATXN2 expr inh inconclusive
COCC(=O)Nc1cc(C(=O)N2CC3(C)CC2CC(C)(C)C3)c2c(c1)nc(-c1ccncc1)n2C (stereo not given)	none (no result: D3 antag, DRD3 agonist, TGFb SMAD3 inh, ATXN2 expr inh, HepG2 viability)
COc1ccc(OC)c(C2C(C(=O)Nc3ccc(C)cc3)=C(C)Nc3nnnn32)c1 (stereo not given)	none (no result: D3 antag)
CN(C)CCOC(=O)C12CC3(C)CC(C)(CC(C)(C3)C1)C2	D3 antag -84
Cn1cc(S(=O)(=O)N2CCc3ccccc32)cc1C(=O)Nc1ccc(C(F)(F)F)cc1	TGFb SMAD3 inh inconclusive (no result: D3 antag, S2 tox, ATXN2 expr inh)
COc1cc(CNC2CCCC2)cc(Cl)c1OCc1ccc(F)cc1	S2 tox inconclusive, ATXN2 expr inh inconclusive
COc1cc(NS(=O)(=O)c2cnc(N)nc2)cc(OC)c1	none (no result: D3 antag, S2 tox, ATXN2 expr inh)
NC(=O)N1CCN(CCCN2c3ccccc3Sc3cc(Cl)ccc32)CC1	D3 antag -69.0, S2 tox inconclusive (no result: ATXN2 expr inh)
COc1ccc(CN2CCc3ccccc3C2)c(OC)c1OC	D3 antag -75, S2 tox inconclusive
Cc1ccc([N+](=O)[O-])c(OCCN2CCC(Cc3ccccc3)CC2)c1	D3 antag -83.3
Cc1onc(-c2ccccc2)c1C(=O)OCC(=O)Nc1ccc(OC(F)(F)F)cc1	TGFb SMAD3 inh 13µM, ATXN2 expr inh inconclusive
COc1ccc(N2CCN(CCCNC(=O)c3nnc(Cc4ccc(F)cc4)o3)CC2)cc1	none (no result: D3 antag)
Cc1cc(CN2CCN(c3cccc(C)c3C)CC2)cs1	TGFb SMAD3 inh inconclusive (no result: D3 antag, S2 tox, ATXN2 expr inh)
Cc1ccc(NC(=S)N(CCCN2CCC(C)CC2)Cc2ccco2)cc1C	D3 antag -52
O=C(Nc1ccc2nn(-c3ccc(F)cc3)nc2c1)c1cccc2c(Cl)cccc12	none (no result: D3 antag)
O=S(=O)(Nc1ccc(-c2ccc(N3CCCCC3)nn2)cc1)c1ccc(OC(F)(F)F)cc1	S2 tox inconclusive, TGFb SMAD3 inh inconclusive (no result: D3 antag)
COc1cc(C2C=C(C34CC5CC(CC(C5)C3)C4)NC(=S)N2)cc(OC)c1OC (stereo not given)	D3 antag -81.7
CCn1c(SCC(=O)N2CCc3ccccc32)nnc1-c1c[nH]c2ccccc12	none
O=C(N/N=C/c1ccc(O)c2ncccc12)c1cccc(Br)c1	S2 tox inconclusive, TGFb SMAD3 inh 13µM, ATXN2 expr inh inconclusive

Bioassay records as filed in PubChem BioAssay.
